A selection: hits, their analogues and other compounds. The true share with any hit is near 21%.
Shiga toxin inh – A qHTS for Small Molecule Inhibitors of Shiga Toxin; Vero cells, Shiga toxin protein synthesis inhibition reporter; inhibition, % at 38.7 µM; 290,000 tested, 9.2% active; AID 2315, 2010; in the data active means inhibition mostly above about 28%, no sharp cut-off; inactive means mostly below about 43%; further: 0% is about no effect
Pf growth 96h – Primary qHTS for delayed death inhibitors of the malarial parasite plastid, 96 hour incubation. P. falciparum luciferase reporter growth, 96 h. Potency, µM (top dose mostly 28.7 µM), for inactives: at the highest dose activity change, negative = inhibition, hits mostly inhibitors. 320,000 tested, 6.9% active. AID 504834, 2011; further: potency means the concentration at half of the fitted maximal effect; on the % scale 0 is the no-effect control and ±100 the full control effect
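P. falciparum expressing integrated firefly luciferase grown in erythrocytes (2% hematocrit, 0.05% parasitemia final) with compounds for 96 hours at 37 C, 5% CO2. Growth inhibition read as loss of luminescence after adding luciferase detection reagent.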
CHX counter – Cycloheximide Counterscreen for Small Molecule Inhibitors of Shiga Toxin; cell reporter, cycloheximide protein synthesis inhibition counterscreen; max response, %; 300,000 tested, 12% active; AID 2314, 2010; in the data active means max response mostly above about 13%, no sharp cut-off; inactive means mostly below about 14%; further: read at 38.3 µM for the half of the compounds with a filed dose; 0% is about no effect
Pf growth 48h – Primary qHTS for delayed death inhibitors of the malarial parasite plastid, 48 hour incubation; P. falciparum luciferase growth in erythrocytes, 48 h; Potency, µM (doses to about 28.7 µM), for inactives: at the top dose activity change, negative = inhibition, most hits filed as inhibitors; 310,000 tested, 5.9% active; AID 504832, 2011; further: potency means the concentration at half of the fitted maximal effect; on the % scale 0 is the no-effect control and ±100 the full control effect
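Firefly luciferase activity from engineered P. falciparum reports growth; inhibitors lower the luminescent signal. Cultures contained 2% hematocrit erythrocytes at 0.1% final parasitemia.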
* marks the source's active call; other numbers are inactive results; i = inactive; ? = inconclusive; . = no result shown. Unless noted, the call rests on the fitted dose curve; in most records, active means well fitted inhibition curve with a large enough effect; inconclusive means small, poorly fitted or top-dose-only effect, or another doubt; inactive means no such curve, though single readings can be large or run the other way.

SMILES	Shiga toxin inh	Pf growth 96h	CHX counter	Pf growth 48h
CCOc1ccc(N2C(=O)CC(SC(=NC)Nc3ccc(F)cc3)C2=O)cc1 (stereo not drawn)	-4	9.3µM*	-2	?
CC1CCC2(CC1)NC(=O)N(CC(=O)Nc1ccc3c(c1)OCCCO3)C2=O (stereo not drawn)	.	2%	.	?
COC(=O)[C@@]1(O)C[C@@H]2O[C@@]1(C)n1c3ccccc3c3c4c(c5c6ccccc6n2c5c31)C(=O)NC4	-12	.	-3	.
O=C(NCc1ccc(Cl)cc1)C1CCCN1C(=O)Nc1ccccc1 (stereo not drawn)	-8	?	-4	13%
OCC[n+]1c2ccccc2nc2ccc(N3CCOCC3)cc21	15	0.26µM*	-2	0.33µM*
CCOC(=O)c1sc(=NC(=O)c2ccc(OC(C)C)cc2)n(C)c1C	-8	0%	-6	0%
CC(C)=CCN1CCN(Cc2cc(C(C)C)n[nH]2)CC1CCO (stereo not drawn)	-4	?	-3	2%
CCn1c(SCC(=O)Nc2ccccc2)nc2c1c(=O)n(C)c(=O)n2C	-2	12µM*	1	12%
O=C(C1CCN(S(=O)(=O)c2cccs2)CC1)N1CCCCC1	37*	0%	35*	31%
Cc1nc2ccccc2c(=O)n1N	20	-21%	-2	.
COCCn1c(C)cc(C(=O)COC(=O)c2ccc3c(c2)NC(=O)CS3)c1C	66*	?	28*	-9%
COc1ccc(OCC(=O)NCCNC(=O)c2cccnc2)cc1	-9	1%	-3	32%
CC[C@H](C)[C@@H](C(=O)NCCCCCCCCCCC(=O)N1CCN(C(=O)OC(C)(C)C)CC1)n1cc(CCCCN=C(NC(=O)OC(C)(C)C)NC(=O)OC(C)(C)C)nn1	.	1.9µM*	.	1.2µM*
COc1ccc(/C(C)=N\NC(=O)CSc2nnc(C)s2)cc1	-12	?	-9	23%
CC1CCN(S(=O)(=O)c2ccc(C(=O)Nc3nnc(-c4ccccn4)o3)cc2)CC1	-12	124%	-10	-2%
Cc1[nH]c(C)c(S(=O)(=O)NCc2ccco2)c1C(=O)N1CCCCC1	-6	-27%	2	14%
Cc1nn(Cc2ccc(F)cc2)c(Cl)c1/C=N/NC(=O)c1ccccc1	39	?	18*	?
Nc1nc(Cl)nc2ccc(Br)cc12	53*	168%	67*	132%
CC(C)n1nccc1N(Cc1ccc(Cl)cc1)S(=O)(=O)c1ccccc1	-6	?	-6	?
CCCN1CCN(CCCNC(=O)c2ccc(NC(=O)C3=C(C)OCCS3)cc2)CC1	-3	-23%	-6	6%
CSc1ccccc1C(=O)N1CCN(c2ncccn2)CC1	1	36%	0	-1%
COc1ccc(-c2oc3ccc(-c4cc(OC)c(OC)c(OC)c4)cc3c2C#Cc2ccsc2)cc1	-6	7.4µM*	-2	-41%
COc1ccc(-c2[nH]c(-c3cccc(OC)c3)nc2SCC(=O)NC2CCCC2)cc1	-7	3.3µM*	-2	-20%
CC(=O)/C(N=Nc1ccc2c(c1)OCCO2)=C(\C)O	136*	i	82*	i
COc1ccc(-n2nc(C(=O)NCC(=O)N3CCC(C)CC3)c3ccccc3c2=O)cc1Cl	49*	-20%	38	-43%
SMILES	Shiga toxin inh	Pf growth 96h	CHX counter	Pf growth 48h
COc1cccc(CN2CC(C(=O)NCCSc3nnnn3C)CCC2=O)c1 (stereo not drawn)	-11	21%	-1	1%
COc1ccc(N=Nc2c(O)[nH]c(=S)[nH]c2=O)cc1	110*	14%	31*	29%
O=C(Nc1cc2c(cc1Cl)OCCCO2)c1ccco1	105*	232%	80*	228%
Cc1cnc2c(c1)C(=O)c1ccccc1-2	21	2%	11	21%
Cn1cccc1C(=O)C(=O)Nc1cccc(Cl)c1Cl	10	292%	12	138%
CCOc1cc(/C=C(/C#N)c2nc3ccccc3[nH]2)ccc1Oc1ccc([N+](=O)[O-])cn1	17	2.3µM*	11*	?
Cc1c(C=O)c2ccccc2n1CCOc1ccccc1F	-9	8.3µM*	-2	?
COc1ccccc1-c1cc(C(=O)Nc2cccnc2)no1	48*	?	25*	192%
CCC1CCCCN1S(=O)(=O)c1ccc(NC(=O)c2nc(S(C)(=O)=O)ncc2Cl)cc1 (stereo not drawn)	-20	-13%	-7	25%
COc1ccc(CNC(=O)c2ccc(Cn3cc(Br)cn3)o2)cc1	-11	38%	-1	-14%
